Residue numbers refer to the chain shown, from its start. Over roughly 24,000 sequences, “enrichment r” has its median near 0.99; the highest 2% begin near 3.7. This is one part of a sample in which the highest values are shown more often than they occur.

T1: UNK ZnF1-3 (human, UniProt Q9C0B0 31-174)
T1 sequence: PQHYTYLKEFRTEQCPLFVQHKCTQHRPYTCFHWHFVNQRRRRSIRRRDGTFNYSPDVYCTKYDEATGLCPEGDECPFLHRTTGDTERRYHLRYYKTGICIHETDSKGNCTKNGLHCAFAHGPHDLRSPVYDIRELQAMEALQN

B1: chr14:89338683:89338684:+_ENSG00000165533_ENST00000346301|hu_hu|hu_hu_hu_mus_False|58_68 (ssRNA)
RNA: GGGAGUUCUACAGUCCGACGAUCGUGGUUGUUGUGGACCAGGGCCAGCCUGAAGCAUUGGUGGGCCAAAUUUGUAUCUCCUAUUCCCACAGCUAUGUGCCCCAGGUUGUACCAGACAUCAGCUGCCUCUUCUUCAUUUUCAGCCAACAGAGGAUUGAGCAUCA
B2: chr9:109937893:109937894:+_ENSMUSG00000032479_ENSMUST00000165876|mus_mus|motif|central (ssRNA)
RNA: GGGAGUUCUACAGUCCGACGAUCUUCACGUGGUUUUUCUUCAGUCUGUACAGUUCCUUUGUCUUUAAUUGGAACUGUUGCGGCUUUUGUUUCCAAGGGCAGUGCAAGAUCGGAGGCUGGAGCCAUGCUGUUGUCCACAAUCAGCAACAGAGGAUUGAGCAUCA
B3: 126495366_126496508_792_3pUTR_ENSMUSG00000040502_ENSMUST00000040307|mouse|control|control (ssRNA)
RNA: GGGAGUUCUACAGUCCGACGAUCAUUAGGCAGGGUUGGUGUGUGCAACGCACUGAGCCGUCACAGCGGCAAGGGCUCAGGAGCUCCCCCUGCUCCGGGCCUUGGAAGCAGAUCCUGCACUGGGGGGUUCGGAGCCCACUGUCCCAACAGAGGAUUGAGCAUCA
B4: chr7:149838571:149838572:-_ENSMUSG00000048583_ENSMUST00000000033|mus_mus|motif|central (ssRNA)
RNA: GGGAGUUCUACAGUCCGACGAUCCAUGUAUCACUUGGCAGUGCCAUCUCCUUAUCUGGCCAAACUUAUUCUACACUGGCGGGUCAUUGGUCCUCAUGGCGGGGGUGGUUGGGGAGCACCGGGCUCACCAUGUGGACAGGUGCUCAACAGAGGAUUGAGCAUCA
B5: chr6:74304526:74304527:-_ENSG00000119899_ENST00000355773|hu_mus|motif|central (ssRNA)
RNA: GGGAGUUCUACAGUCCGACGAUCCAAGUUUAUCAGUGUGUGUGUGUGUGUGUGUGUCCAUUUCAGCUUCAUUUCCGGUGCCCUUACCUUAUAUCAUACUGCCUUUCCUGCAGCCUGAUAUGUGAACCCAGUAUACGGCCUGGCCAACAGAGGAUUGAGCAUCA
B6: chr5:137088537:137088538:-_ENSG00000177733_ENST00000314940|hu_mus|FALSE|FALSE (ssRNA)
RNA: GGGAGUUCUACAGUCCGACGAUCUCCCGCCCGCCCACCCGCCCCCCCAAAAAACACAAAUUAAAACAAGACAUUUUUUUGCUAGUAUAAAAACGACCAAGGUCCAAGUAAUAAUAAAAAAAUAGAGUCCAUCAAUGACUGUAACAACAGAGGAUUGAGCAUCA
B7: chr5:137088537:137088538:-_ENSG00000177733_ENST00000314940|hu_hu|motif|central (ssRNA)
RNA: GGGAGUUCUACAGUCCGACGAUCCAGCAAGUUCACUCCCUCCCUCCCCCCAAAAAACACAAAUUAAAACAAGACAUUUUGCGGGUAUAAAAACGACCAAGGUCCAAGUAAUAAUAAAAAAAUAGAGUCCAUCAAUGACUGUAACAACAGAGGAUUGAGCAUCA
B8: chr5:137088537:137088538:-_ENSG00000177733_ENST00000314940|hu_mus|motif|central (ssRNA)
RNA: B6 RNA with U82G, A83G
B9: chr4:57314706:57314707:+_ENSG00000128050_ENST00000264221|hu_mus|hu_hu_hu_mus_True|48_88 (ssRNA)
RNA: GGGAGUUCUACAGUCCGACGAUCCAGAAUUUCAAAAAUAGCUUGUGUAGCAUGACUCAUGAUGUCCACUUCAGUCUGCCCUAUAACAAGUCCAGCAAAACAGAAUUUUGCAGCAAUGAGUUGCUCCUCAGACCACUGUGGAUCCAACAGAGGAUUGAGCAUCA
B10: chr5:137088537:137088538:-_ENSG00000177733_ENST00000314940|hu_hu|FALSE|FALSE (ssRNA)
RNA: B7 RNA with G82U, G83A
B11: chr4:57314706:57314707:+_ENSG00000128050_ENST00000264221|hu_mus|hu_hu_hu_mus_True|88_98 (ssRNA)
RNA: B9 RNA with U42C, U90G
B12: chr9:15470827:15470828:-_ENSG00000164985_ENST00000397519|hu_hu|motif|central (ssRNA)
RNA: GGGAGUUCUACAGUCCGACGAUCGAAUGUCAAGAGAAGGGCCCCAUUCUCAGGGAUAUAACUGCUAUUCCAGUUUAAUAACGGGCUUCAAAACAAAAUGAAUUUUUAUAUUUUCUAGAUGAAUAAUGUACAACCACCAUCUUCCAACAGAGGAUUGAGCAUCA
B13: chr4:88367131:88367132:-_ENSMUSG00000070923_ENSMUST00000094993|mus_mus|FALSE|FALSE (ssRNA)
RNA: GGGAGUUCUACAGUCCGACGAUCUUGGUAAUUGCUUGCUUCCAAAAGUAAAUUCACACAGGUAUUGUCUGUUCUCAUGAAAUCUACUGUCUGCACAUAGUUGAUGAGAUCCUGUGGUGUCAUCAGUGGAAAGCGAAUAUUCUUCAACAGAGGAUUGAGCAUCA
B14: chr12:16048344:16048345:+_ENSG00000023734_ENST00000419869|hu_hu|hu_hu_hu_mus_True|78_98 (ssRNA)
RNA: GGGAGUUCUACAGUCCGACGAUCAGAUCGUCCAUAAGUUAUAACCAAAAUCUCUCCCUCAGGAAUAUACUCCAUGCUGCUAACAGACAUAUUAAAAUUCAGAGAUUUCACUUCUGUCAUUGUGGCAUGAUCCCAGAGCCGAACCAACAGAGGAUUGAGCAUCA

For the experiment, the target named is T1, UNK ZnF1-3. Kind of experiment: nsRBNS (natural sequence RNA bind-n-seq); RBNS binding buffer (assumed for nsRBNS): 25 mM Tris pH 7.5, 150 mM KCl, 3 mM MgCl2, 0.01% Triton X-100, 500 ug/ml BSA, 20 U/ml SUPERase-In, 4 C; UNK is unkempt and MSI1 is Musashi-1; names of the RNAs are library labels; protein concentration not given here; high values mean tight binding.
With B1, the binding signal came to 0.84 enrichment R.

Molecule B2 yielded a binding signal of 0.462 enrichment R.

Regarding B3, the binding signal stood at 0.848 enrichment R.

B4 gave a binding signal of 0.781 enrichment R.

B5 displayed a binding signal of 0.616 enrichment R.

Molecule B6 displayed a binding signal of 9.05 enrichment R.

Turning to B7, the binding signal turned out to be 6.14 enrichment R.

On to B8, for which the binding signal was 3.51 enrichment R.

B9 had a binding signal of 0.922 enrichment R.

With B10, the binding signal was 5.73 enrichment R.

B11 had a binding signal of 0.943 enrichment R.

For the molecule B12, the binding signal is 1.6 enrichment R.

Molecule B13 yielded a binding signal of 0.859 enrichment R.

Molecule B14 gave a binding signal of 1.06 enrichment R.
